In ChEMBL document CHEMBL3988442, “University of Dundee, Small-Polar-MMV Screening Library” (2021):
For some of these results: Entries with a potency or affinity are not part of this list.

Experiments:
Parameters in all cases: scale not given: direction of the effect not stated beside the values
[1] = molecular target: Protein translocase subunit SecA (Escherichia coli (strain K12)) (UniProt P10408); assay: Assay to Identify E. coli SecA ATPase Inhibitors; type: functional; conditions: 30 µM
[2] = molecular target: T1, Ubiquitin-activating enzyme e1, putative (Leishmania donovani (strain BPK282A1)) (UniProt E9BSI1); assay: Leishmania donovani Ubiquitin Activating Enzyme (LdE1); type: functional; conditions: 30 µM
T1 sequence (whole entry): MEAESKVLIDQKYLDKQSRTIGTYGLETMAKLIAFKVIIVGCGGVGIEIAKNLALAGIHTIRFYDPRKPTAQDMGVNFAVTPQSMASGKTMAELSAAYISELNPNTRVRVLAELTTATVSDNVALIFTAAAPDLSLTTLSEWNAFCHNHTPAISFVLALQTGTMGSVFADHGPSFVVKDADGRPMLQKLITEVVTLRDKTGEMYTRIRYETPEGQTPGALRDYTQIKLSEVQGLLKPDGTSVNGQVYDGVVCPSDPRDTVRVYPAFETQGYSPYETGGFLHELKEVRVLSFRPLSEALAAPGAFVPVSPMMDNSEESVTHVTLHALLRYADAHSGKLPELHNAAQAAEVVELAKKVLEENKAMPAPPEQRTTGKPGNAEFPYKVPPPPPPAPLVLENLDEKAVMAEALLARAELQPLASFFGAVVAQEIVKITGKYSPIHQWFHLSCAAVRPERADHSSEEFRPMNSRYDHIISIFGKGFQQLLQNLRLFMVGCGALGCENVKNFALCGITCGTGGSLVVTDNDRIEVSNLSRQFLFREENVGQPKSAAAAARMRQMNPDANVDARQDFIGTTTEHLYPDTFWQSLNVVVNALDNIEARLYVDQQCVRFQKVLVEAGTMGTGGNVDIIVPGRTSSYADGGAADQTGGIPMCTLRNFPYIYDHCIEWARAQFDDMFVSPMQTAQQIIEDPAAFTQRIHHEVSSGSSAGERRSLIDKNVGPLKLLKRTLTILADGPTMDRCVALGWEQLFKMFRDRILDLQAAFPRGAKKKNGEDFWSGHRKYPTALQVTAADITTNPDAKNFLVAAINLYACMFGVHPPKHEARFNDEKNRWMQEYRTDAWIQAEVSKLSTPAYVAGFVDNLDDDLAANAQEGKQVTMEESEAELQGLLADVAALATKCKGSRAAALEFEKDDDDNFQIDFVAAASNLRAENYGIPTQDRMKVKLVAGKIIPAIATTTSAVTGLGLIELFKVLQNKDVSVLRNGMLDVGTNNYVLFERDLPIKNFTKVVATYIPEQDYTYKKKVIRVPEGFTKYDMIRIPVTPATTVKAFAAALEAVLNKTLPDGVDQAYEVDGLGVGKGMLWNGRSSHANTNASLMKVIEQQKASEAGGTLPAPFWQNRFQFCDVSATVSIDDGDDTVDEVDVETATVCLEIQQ

[3] = molecular target: AMP-activated protein kinase, AMPK (Homo sapiens) (UniProt P54646+O43741+P54619+Q9UGJ0+Q9Y478+Q13131+Q9UGI9); assay: AMP-dependent Kinase enzyme assay. An in vitro enzyme assay that detects ADP turnover that is directly proportional to AMPK activity. This uses naive AMPK that is activated during the assay with MK-8722; type: functional; conditions: 30 µM
[4] = molecular target: Sialic acid-binding Ig-like lectin 9 (Homo sapiens) (UniProt Q9Y336); assay: Hs-Siglec9 ALPHAscreen SOP 20170721; conditions: 10 µM
Sialic acid-binding Ig-like lectin 9 (Homo sapiens), sequence (Q9Y336 whole entry): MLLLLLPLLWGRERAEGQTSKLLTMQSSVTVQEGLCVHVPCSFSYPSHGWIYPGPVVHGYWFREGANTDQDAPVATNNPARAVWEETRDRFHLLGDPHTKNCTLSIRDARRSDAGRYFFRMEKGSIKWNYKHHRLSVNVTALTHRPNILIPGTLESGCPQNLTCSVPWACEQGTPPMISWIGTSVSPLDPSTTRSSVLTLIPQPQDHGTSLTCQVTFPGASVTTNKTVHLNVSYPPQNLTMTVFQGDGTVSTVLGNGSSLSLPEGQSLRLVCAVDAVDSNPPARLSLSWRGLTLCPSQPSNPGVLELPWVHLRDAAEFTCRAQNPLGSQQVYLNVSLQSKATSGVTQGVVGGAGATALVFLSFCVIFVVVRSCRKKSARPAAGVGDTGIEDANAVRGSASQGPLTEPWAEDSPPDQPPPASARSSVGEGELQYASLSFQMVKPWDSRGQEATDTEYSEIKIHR

[5] = tested on: Trypanosoma cruzi; assay: Trypanosoma cruzi phosphomannomutase and mannose-1-phosphate guanylyltransferase assay; type: functional; conditions: 10 µM
[6] = molecular target: T2, Arginase-2, mitochondrial (Homo sapiens) (UniProt P78540); assay: in vitro enzyme assay to detect the production of urea directly proportional to the activity of Arginase II; type: functional; conditions: 33.3 µM; also: in the data most compounds retested in dose-response had high values
T2 sequence (whole entry): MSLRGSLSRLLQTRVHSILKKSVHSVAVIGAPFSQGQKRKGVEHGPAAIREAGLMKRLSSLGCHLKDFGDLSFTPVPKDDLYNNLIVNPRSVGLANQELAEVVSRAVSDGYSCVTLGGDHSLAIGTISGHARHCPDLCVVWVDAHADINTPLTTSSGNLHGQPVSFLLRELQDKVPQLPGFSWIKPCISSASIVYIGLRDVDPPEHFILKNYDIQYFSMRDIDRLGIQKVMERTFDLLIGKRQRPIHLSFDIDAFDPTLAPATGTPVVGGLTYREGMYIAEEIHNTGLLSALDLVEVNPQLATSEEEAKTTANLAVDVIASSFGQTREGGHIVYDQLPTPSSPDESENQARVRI

[7] = molecular target: T3, Proteasome subunit beta (Trypanosoma cruzi) (UniProt O96673); assay: Trypanosoma cruzi proteasome chymotrypsin-like activity (TcProtChymo) assay.; also: in the data most compounds retested in dose-response had high values; type: functional; conditions: 9.37 µM
T3 sequence (whole entry): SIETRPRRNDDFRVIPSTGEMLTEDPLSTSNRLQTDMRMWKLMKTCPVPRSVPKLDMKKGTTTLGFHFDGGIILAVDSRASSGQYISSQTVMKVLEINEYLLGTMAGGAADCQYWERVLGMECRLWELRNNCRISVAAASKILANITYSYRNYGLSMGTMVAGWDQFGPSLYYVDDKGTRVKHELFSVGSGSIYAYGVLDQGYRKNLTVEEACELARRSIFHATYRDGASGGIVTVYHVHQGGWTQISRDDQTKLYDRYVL

[8] = species on record: Homo sapiens; assay: To identify inhibition of the IFN signalling (Jak-Stat) pathway via expression of an eGFP reporter gene under the control of an IFN-stimulated response element (ISRE) containing MxA promoter.; type: functional; conditions: 30 µM
[9] = molecular target: T4, Tyrosyl-tRNA synthetase, putative (Trypanosoma cruzi (strain CL Brener)) (UniProt Q4DSP6); assay: Trypanosoma cruzi tyrosyl tRNA synthetase (TcYRS) _High Tyrosine SOP; type: functional; conditions: 30 µM; also: in the data most compounds retested in dose-response had high values
T4 sequence (whole entry): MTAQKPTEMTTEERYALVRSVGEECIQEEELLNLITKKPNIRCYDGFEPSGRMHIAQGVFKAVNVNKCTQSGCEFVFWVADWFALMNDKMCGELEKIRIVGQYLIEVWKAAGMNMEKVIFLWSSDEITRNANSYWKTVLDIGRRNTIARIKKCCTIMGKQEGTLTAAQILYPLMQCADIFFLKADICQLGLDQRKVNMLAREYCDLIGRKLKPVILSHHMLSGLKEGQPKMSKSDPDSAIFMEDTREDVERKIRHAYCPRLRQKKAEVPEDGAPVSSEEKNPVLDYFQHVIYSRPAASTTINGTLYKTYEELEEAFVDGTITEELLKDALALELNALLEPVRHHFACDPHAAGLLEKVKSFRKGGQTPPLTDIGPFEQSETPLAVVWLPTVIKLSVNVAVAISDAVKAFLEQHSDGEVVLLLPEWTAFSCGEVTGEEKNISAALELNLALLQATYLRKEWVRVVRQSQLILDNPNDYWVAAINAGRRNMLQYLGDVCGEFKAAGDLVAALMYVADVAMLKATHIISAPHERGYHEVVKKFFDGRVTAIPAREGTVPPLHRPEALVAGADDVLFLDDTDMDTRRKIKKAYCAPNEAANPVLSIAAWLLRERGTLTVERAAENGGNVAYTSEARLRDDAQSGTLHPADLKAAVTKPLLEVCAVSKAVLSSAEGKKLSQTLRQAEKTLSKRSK

[10] = molecular target: T4, Tyrosyl-tRNA synthetase, putative (Trypanosoma cruzi (strain CL Brener)); assay: Trypanosoma cruzi tyrosyl tRNA synthetase (TcYRS) SOP; type: functional; conditions: 30 µM
[11] = molecular target: Chromo domain-containing protein 1 (Saccharomyces cerevisiae (strain ATCC 204508 / S288c) (Baker's yeast)) (UniProt P32657); assay: ScCHD-1 Enzyme Inhibition Assay; type: functional; conditions: 30 µM; also: in the data most compounds retested in dose-response had high values
Chromo domain-containing protein 1 (Saccharomyces cerevisiae (strain ATCC 204508 / S288c) (Baker's yeast)), sequence (P32657 whole entry, the tested form may be a part): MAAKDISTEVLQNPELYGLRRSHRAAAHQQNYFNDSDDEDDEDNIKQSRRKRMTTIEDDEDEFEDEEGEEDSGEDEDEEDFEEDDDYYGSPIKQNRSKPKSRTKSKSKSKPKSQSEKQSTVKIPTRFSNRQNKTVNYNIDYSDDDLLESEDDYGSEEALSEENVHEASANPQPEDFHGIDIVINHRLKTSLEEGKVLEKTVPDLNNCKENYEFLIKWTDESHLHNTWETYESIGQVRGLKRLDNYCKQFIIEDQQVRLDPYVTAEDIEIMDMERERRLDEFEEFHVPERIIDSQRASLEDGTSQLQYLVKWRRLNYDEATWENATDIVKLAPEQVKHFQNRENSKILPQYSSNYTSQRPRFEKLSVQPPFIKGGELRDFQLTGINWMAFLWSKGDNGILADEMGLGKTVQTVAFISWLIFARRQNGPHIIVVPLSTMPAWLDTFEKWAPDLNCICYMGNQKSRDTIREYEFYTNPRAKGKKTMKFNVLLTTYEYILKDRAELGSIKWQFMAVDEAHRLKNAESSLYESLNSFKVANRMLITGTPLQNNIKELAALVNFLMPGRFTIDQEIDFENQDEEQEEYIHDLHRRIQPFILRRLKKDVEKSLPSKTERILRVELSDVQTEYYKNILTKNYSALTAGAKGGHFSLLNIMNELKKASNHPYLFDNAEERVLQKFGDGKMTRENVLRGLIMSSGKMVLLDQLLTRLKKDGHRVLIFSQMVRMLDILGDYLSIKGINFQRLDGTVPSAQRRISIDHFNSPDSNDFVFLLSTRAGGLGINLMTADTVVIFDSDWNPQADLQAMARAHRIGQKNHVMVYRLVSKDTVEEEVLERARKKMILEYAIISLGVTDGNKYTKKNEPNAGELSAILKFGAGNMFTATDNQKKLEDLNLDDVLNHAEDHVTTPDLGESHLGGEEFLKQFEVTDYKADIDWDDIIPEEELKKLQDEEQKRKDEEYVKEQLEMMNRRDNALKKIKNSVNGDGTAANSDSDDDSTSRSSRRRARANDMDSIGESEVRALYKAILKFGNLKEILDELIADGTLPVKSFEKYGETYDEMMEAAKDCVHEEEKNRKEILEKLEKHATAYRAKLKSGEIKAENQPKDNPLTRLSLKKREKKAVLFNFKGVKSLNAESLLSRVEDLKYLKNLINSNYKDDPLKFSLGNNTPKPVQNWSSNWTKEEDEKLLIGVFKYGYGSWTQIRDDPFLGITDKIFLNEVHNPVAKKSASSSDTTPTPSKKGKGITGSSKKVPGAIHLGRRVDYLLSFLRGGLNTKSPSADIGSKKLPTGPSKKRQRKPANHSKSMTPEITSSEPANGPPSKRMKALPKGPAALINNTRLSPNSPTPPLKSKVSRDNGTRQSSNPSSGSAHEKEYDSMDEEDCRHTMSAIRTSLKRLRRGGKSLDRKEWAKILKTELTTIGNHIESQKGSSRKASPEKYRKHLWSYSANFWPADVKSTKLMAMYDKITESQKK

Protein translocase subunit SecA (Escherichia coli (strain K12)), sequence (P10408 whole entry): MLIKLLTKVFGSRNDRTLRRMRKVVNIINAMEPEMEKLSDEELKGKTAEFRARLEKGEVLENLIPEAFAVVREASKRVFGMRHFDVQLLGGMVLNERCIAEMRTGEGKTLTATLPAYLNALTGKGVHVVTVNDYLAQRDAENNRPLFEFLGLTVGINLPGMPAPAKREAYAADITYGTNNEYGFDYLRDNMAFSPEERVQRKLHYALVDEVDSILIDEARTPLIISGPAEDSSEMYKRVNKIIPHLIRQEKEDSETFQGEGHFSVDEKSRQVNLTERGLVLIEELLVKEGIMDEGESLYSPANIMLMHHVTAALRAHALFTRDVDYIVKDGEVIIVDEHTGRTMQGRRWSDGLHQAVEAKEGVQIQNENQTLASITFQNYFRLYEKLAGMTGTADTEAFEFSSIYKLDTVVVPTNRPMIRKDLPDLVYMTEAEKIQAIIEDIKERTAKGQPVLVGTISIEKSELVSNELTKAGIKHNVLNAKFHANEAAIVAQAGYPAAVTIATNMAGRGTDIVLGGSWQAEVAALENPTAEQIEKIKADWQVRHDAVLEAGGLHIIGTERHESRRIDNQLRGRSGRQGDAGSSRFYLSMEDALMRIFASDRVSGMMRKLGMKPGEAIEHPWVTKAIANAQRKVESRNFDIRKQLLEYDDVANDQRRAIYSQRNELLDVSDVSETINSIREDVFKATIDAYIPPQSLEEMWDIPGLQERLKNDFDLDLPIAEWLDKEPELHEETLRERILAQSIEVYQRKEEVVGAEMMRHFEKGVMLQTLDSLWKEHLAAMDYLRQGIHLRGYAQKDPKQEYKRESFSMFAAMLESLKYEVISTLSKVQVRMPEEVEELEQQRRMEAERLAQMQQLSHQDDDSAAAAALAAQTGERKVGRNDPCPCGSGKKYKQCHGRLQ

Compound | Percent Effect [1] [%] | Percent Effect [2] [%] | Percent Effect [3] [%] | Percent Effect [4] [%] | Percent Effect [5] [%] | Percent Effect [6] [%] | Percent Effect [7] [%] | Percent Effect [8] [%] | Percent Effect [9] [%] | Percent Effect [10] [%] | Percent Effect [11] [%]
CNc1cc(N2CCCC2CNCc2ccc(Cl)o2)ncn1 (stereo unspecified) | -6.85 | 13.5 | -2.54 | 43.1 | 8.98 | 16.2 | 18.9 | 22 | 15.8 | 23.2 | 89.7
Cc1ccc(S(=O)(=O)N2C[C@H]3C[C@H](NC(=O)c4ccnn4C)[C@H]3C2)cc1 | -1.89 | -6.76 | 9.6 | 1.27 | -0.988 | -3.02 | -3.28 | 84.1 | 2.15 | 3.9 | 14
CCN(C(=O)COC)C(c1cccnc1)c1cc(C)cc(C)c1 (stereo unspecified) | 0.0465 | 2.74 | 4.88 | 27.6 | -11.3 | 1.6 | 12.9 | 22.9 | -2.08 | -8.64 | -2.33
Cc1c[nH]c(CN(C)C(=O)c2cccc(CCC(C)(C)O)c2)n1 | -4.48 | 8 | -4.37 | 15.8 | 5.16 | 20.3 | 18 | -2.28 | 3.83 | 16.1 | -3.88
CC(C)N(C)C(=O)C1=NOC2(CCN(C(=O)c3ccccn3)C2)C1 (stereo unspecified) | 3.88 | 2.74 | -0.462 | 5.09 | -5.95 | -3.59 | 17.9 | 5.05 | 5.21 | 16.1 | 2.42
CC(=O)NCC(=O)N1CCOC2(CCCN(c3cccnc3)C2)C1 (stereo unspecified) | -5.02 | 2.7 | -2.24 | 1.82 | -6.05 | 0.833 | 15.3 | 7.03 | 8.91 | 6.1 | -2.32
CN1CCc2c(C#N)c(NCc3ccco3)n3cnnc3c2C1 | -7.61 | 15.8 | 0.706 | 6.25 | 1.07 | 0 | 14.5 | -6.85 | 4.25 | 15.6 | -17.9
CCOCCCn1c(NC(=O)c2ccc(C)nc2)nc2ccccc21 | -10.1 | 7.79 | 10.5 | 3.52 | 2.25 | 0 | 4.56 | -7.49 | 4.85 | 14.6 | 0.139
c1ccc(Cn2cc3c(n2)C(COCC2CC2)OCC3)nc1 (stereo unspecified) | 3.09 | 10.4 | -0.118 | -14.8 | -4.24 | 3.23 | 12.4 | 8.69 | 1.06 | 6.41 | -7.74
Cc1cc(CN2CCCC(C)(CO)C2)ccc1F (stereo unspecified) | 0.156 | 5.41 | -7.31 | 1.4 | 2.05 | 12.2 | 0.0858 | 5.91 | -1.07 | 3.7 | -7.89
Cc1cccc(C2(CNC(=O)CCN3C(=O)CCC3=O)CCCC2)c1 | -5.2 | 10.1 | 1.38 | 0.402 | 5.95 | -4.56 | 3.36 | 8.93 | 9.36 | 13.9 | -5.07
